Screening data deposited in PubChem by several laboratories.
Sampled rows, rich in hits. Any-hit rate of the full collection: about 3.9%.
CCHFV vOTU inh: blocks the CCHF virus ovarian tumor domain protease. 0.55% of 370,000 active. CCHFV vOTU protease, Pep-AMC fluorescence. inhibition, % at 11.5 µM. AID 651958; in the data active = inhibition above about 30%; note: 0% = vehicle wells with enzyme and 100% = no enzyme wells
BoNT-F LC inh: inhibitors of Botulinum neurotoxin F light chain protease; AID 588497; 0.22% of 360,000 active; inhibition, % at 10 µM; Multiplex microsphere protease cleavage assay, flow cytometry; in the data active = inhibition above about 35%, passing the limit was not always enough; inconclusive = no clear call, values can overlap the other calls; note: plate controls were buffer without enzyme for full effect and enzyme alone for no effect
BoNT-A LC inh2: BoNT A light chain protease inhibition; multiplex microsphere protease substrate cleavage, flow cytometry; inhibition, % at 10 µM; 0.17% of 360,000 active; note: plate controls were buffer without enzyme for full effect and enzyme alone for no effect
3CLpro inhibitor: SARS-CoV 3CLpro protease inhibition. P0C6X7. recombinant SARS-CoV 3CLpro, quenched FRET peptide cleavage. inhibition, % at 6 µM. 0.14% of 290,000 active. AID 1706; in the data active = inhibition above about 12%
Anthrax LF inh2: inhibitors of Bacillus anthracis lethal factor protease; P15917; multiplex microsphere protease cleavage assay, LF; inhibition, % at 10 µM; 0.12% of 360,000 active; note: plate controls were buffer without enzyme for full effect and enzyme alone for no effect
Bead autofluor: flagged as autofluorescent in microsphere protease counterscreen; compound autofluorescence counterscreen, microsphere flow cytometry; hits give high values; fluorescence intensity (test concentration not listed); 3.1% of 360,000 active; AID 624483; in the data active = fluorescence intensity above about 16000; inconclusive = no clear call, values can overlap the other calls
An asterisk follows results filed as active; ? = inconclusive; . = not tested or not shown. Cut-off read from the data, not from the text of the source, unless noted: active = inhibition above about 30%; inconclusive = no clear call, values can overlap the other calls; inactive = below that.

SMILES	CCHFV vOTU inh	BoNT-F LC inh	BoNT-A LC inh2	3CLpro inhibitor	Anthrax LF inh2	Bead autofluor
Cn1ccnc1SCC(=O)Nc1cccc(O)c1	1.3	0.2	-1.9	-2.5	-3.0	17009*
COc1ccc(C=O)cc1-c1cc(C(C)=O)c2n(c1=O)CCC2	0.9	.	.	.	.	.
COC(=O)C1CN(Cc2cn(CCOC(C)=O)nn2)CCS(=O)(=O)N1Cc1ccc(Cl)cc1 (stereo unspecified)	-6.3	.	.	.	.	.
Cc1ccc(C(C(=O)NC2CCCCC2)N(C(=O)Cc2c[nH]c3ccccc23)c2ccccc2)o1 (stereo unspecified)	8.0	3.6	?	-0.5	-1.8	20827*
O=C(N/N=C/c1ccc(N2CCOCC2)o1)c1cccc(C(F)(F)F)c1	-2.3	-2.9	-1.0	0.0	-2.6	24154*
CN1CCN(S(=O)(=O)c2ccc(-c3ccc(Cl)cc3)cc2)CC1	9.9	-5.2	-0.9	2.1	1.0	20018*
CCOC(=O)CC[C@H]1CC[C@]2(CCCN(C3CCCCC3)C2)O1	-4.6	.	.	.	.	.
CCOC(=O)c1c(C)[nH]c(C)c1C(=O)COC(=O)c1ccc(S(=O)(=O)N(CC)CC)cc1	4.9	-3.4	?	1.0	-6.6	16763*
Cc1cccc(NC(=S)NCc2cccs2)c1C	2.2	12.3	0.6	6.0	0.2	4115
CC1(C(=O)NC2CCCCCCC2)CC1(Cl)Cl (stereo unspecified)	4.5	-2.7	-2.6	5.2	-4.8	17224*
O=C(Oc1ccc(-c2cn3c(n2)SCC3)cc1)c1ccccc1	-11.6	3.7	5.2	-4.0	-6.0	20792*
c1coc(-c2nc3nc4ccccc4nc3n2CC2CCCO2)c1 (stereo unspecified)	-219.7	1.3	3.4	-2.7	4.0	22833*
CS(=O)(=O)N1CCN(c2ccc([N+](=O)[O-])c(NCCN3CCOCC3)c2)CC1	11.5	-13.2	-5.1	3.3	-12.9	18351*
COc1cc(NC(=O)c2noc3c2CCC3)c(OC)cc1Cl	-2.5	2.9	3.2	1.6	-1.3	19679*
O=C(CN1CCc2ccccc2C1)NCc1ccco1	-5.5	2.8	3.1	-0.9	-8.0	19256*
O=S1(=O)c2c(cccc2N2CCC[C@@H]2CO)O[C@@H]2CCN1C2	4.7	.	.	.	.	.
Cc1sc2nc3c(C(=O)N4CCN(c5ccccn5)CC4)cccn3c(=O)c2c1C	.	.	.	-0.2	.	.
CCN(CC)CCCNC(=O)c1oc(=O)c2ccccc2c1-c1ccc(C)cc1	-2.1	.	.	.	.	.
CCN(CC)CCC(O)(c1ccccc1)C1CCCCC1 (stereo unspecified)	-5.4	?	-226.0	1.4	-209.1	60438*
Cc1ccc(-c2nnn(CC(=O)N(c3ccccc3F)C(C(=O)NCC3CCCO3)c3c[nH]c4ccccc34)n2)cc1 (stereo unspecified)	-4.8	0.1	1.1	1.9	-6.4	16194*
CC1=C(C#N)C(NC(=O)C(C)(C)C)(C(F)(F)F)C(=O)N1 (stereo unspecified)	3.3	-3.9	-2.0	0.4	-1.3	21687*
Cc1c(COC(=O)NC(C)C)c(COC(=O)NC(C)C)c2n1CS(=O)(=O)C2	-4.5	.	.	.	.	.
O=C(N[C@H](Cc1ccccc1)C(=O)O)[C@H]1O[C@@H](n2ccc(=O)[nH]c2=O)[C@H](O)[C@@H]1O	11.9	.	.	.	.	.
CCCN(CCC)CCNC(=O)C1c2ccccc2C(=O)N2CCc3ccccc3C12 (stereo unspecified)	7.0	-6.4	0.4	1.6	-3.5	3717
O=S(=O)(c1ccccc1)N1CCN(c2ccccc2)CC1	2.6	.	.	-4.4	.	.
SMILES	CCHFV vOTU inh	BoNT-F LC inh	BoNT-A LC inh2	3CLpro inhibitor	Anthrax LF inh2	Bead autofluor
Cc1nnc(NC(=O)C2CCCC2)s1	2.4	-2.1	1.2	-3.3	0.5	5972
O=C(NCc1cccnc1)C(=O)Nc1nc2ccccc2s1	-6.1	-1.1	-1.1	-1.9	-0.3	2461
CC(=O)Nc1ccc(S(=O)(=O)N2CCCN(S(=O)(=O)c3ccc(NC(C)=O)cc3)CC2)cc1	-4.0	10.1	1.3	-0.7	6.1	9007
COC(=O)c1cc(S(=O)(=O)N2CCN(C(C)=O)CC2)cn1C	5.8	.	.	.	.	.
O=C(N1CCOCC1)n1nnc2ccccc21	-1.2	-1.6	-0.9	0.1	-0.2	22842*
CN(C)S(=O)(=O)N1CCc2ccccc21	5.3	-10.4	0.7	2.3	-4.2	4560
CC(C)=CCC[C@@]1(C(=O)O)[C@H]2CC=C(CO)[C@@H]1CC/C(C)=C/CC/C(C)=C/C2	7.4	.	.	.	.	.
Cc1cccc(NC(=O)[C@@H]2CC(=O)O[C@@H]2c2ccccc2)c1C	-2.8	.	.	.	.	.
